# Laboratory results taken from ChEMBL document CHEMBL3988442, “University of Dundee, Small-Polar-MMV Screening Library” (2021).
# Target: AMP-activated protein kinase, AMPK (Homo sapiens) (UniProt P54646+O43741+P54619+Q9UGJ0+Q9Y478+Q13131+Q9UGI9)
# Test: AMP-dependent Kinase enzyme assay. An in vitro enzyme assay that detects ADP turnover that is directly proportional to AMPK activity. This uses naive AMPK that is activated during the assay with MK-8722
# Type: functional
# Set-up: scale not given: direction of the effect not stated beside the values
# Conditions: 30 µM
row,SMILES,Percent Effect [%]
1,O=C(CCn1cncn1)N1CCCC(CO)(CCCc2ccccc2)C1 (stereo not given),0.934
2,CC(C)N1CCC(NC(=O)c2cn(-c3ccc(F)cc3)nn2)C1 (stereo not given),-3.78
3,COc1ccc2c(c1)OCC(C(=O)NCc1ncc3c(n1)CCC3)C2 (stereo not given),-0.599
4,COc1ccc(CCN(C)C(=O)c2cc(C(C)=O)c[nH]2)cc1OC,-3.69
5,CC(C)N1CCC(CC(=O)NCCc2cc(O)ncn2)CC1,-10.1
6,CCCc1ccc(CN2CCC3(CCC(=O)N(C)CC3)CC2)o1,1.5
7,c1ccc(N2CCC(OCC3CCCCO3)CC2)nc1 (stereo not given),6.76
8,c1ccc(CCN2CCCC2c2cccc(Nc3nccs3)n2)cc1 (stereo not given),3.49
9,CCc1c(C)nn(CCN2CC3(CCOC3)CCC2=O)c1C (stereo not given),-3.55
10,CCC(C)NC(=O)Nc1cccc(OCCCC#N)c1 (stereo not given),-4.6
11,Nc1ccc(C(=O)N2CCC(Oc3cccc(C(F)(F)F)c3)CC2)cn1,6.7
12,c1nc(N2CCCC2)ncc1CN1CCCC(CN2CCCCC2)C1 (stereo not given),-7.34
13,CCOc1ccc(C(=O)NC2CCN(c3ncccn3)CC2)cc1C,0.756
14,CN1CCN(C(=O)C2(NC(N)=O)CCCCC2)Cc2ccccc21,0.804
15,Cn1ccnc1C1(O)CCN(C(=O)CCc2ccccc2)CC1,8.55
16,CC(C)(CN1CCC2(CCOCC2)CC1)N1CCOCC1,-0.161
17,CN1CC2(CCCN(CCOCc3ccccc3)C2)OC1=O (stereo not given),-1.54
18,OCc1cccc(OCc2ccon2)c1,4.35
19,Cc1cn2nc(N(C)C3CCCN(c4cccnn4)C3)sc2n1 (stereo not given),2.94
20,Cc1cc(C)cc(OCCN(C)C2CCOC2=O)c1 (stereo not given),-0.216

row,SMILES,Percent Effect [%]
1,O=C(NCc1cccnc1N1CCCCC1)c1ccc2c(c1)OCO2,-2.38
2,CC1(c2nccs2)CCN(C(=O)CCN2CCOCC2)CC1,10.7
3,Cc1cc(=O)n2nc(Oc3cc(Cl)cc(Cl)c3)sc2n1,-4.19
4,Cc1ccnc2c1NC(=O)CN2C(=O)CCC(F)(F)F,1.79
5,CN(Cc1cc(Br)cn1C)C(=O)c1cccnc1,-0.766
6,Cc1ccc(C(=O)N2[C@@H]3CC[C@H]2CN(C)C(=O)C3)c(=O)[nH]1,8.78
7,CCc1ncc2c(n1)CN(c1cc(NCCO)nc(N)n1)C2,-219
8,CCC(O)CNC(=O)c1cc(COc2ccc(OC)cc2Cl)[nH]n1 (stereo not given),2.19
9,CC(O)C(=O)N1CCC(c2[nH]ncc2-c2ccccc2)CC1 (stereo not given),-11.2
10,CCc1cc(N2CCC(NCc3ccc(C)o3)CC2)ncn1,6.83
11,Cc1nnc(-c2cccc(C#N)c2)n1C1CCCN(C(C)C)C1=O (stereo not given),4.62
12,NC(=O)C1CCN(C(=O)NC(Cc2ccccc2)C(F)(F)F)CC1 (stereo not given),0.0823
13,COc1cc(N(C)Cc2cc(C(C)(C)C)n[nH]2)ncn1,-15.7
14,CCN(C)C[C@@H]1CN(Cc2cnc3c(S(C)(=O)=O)cnn3c2)C[C@@H]1CO,-11.4
15,NC(=O)CC1CCN(Cc2ccccc2OCC(F)(F)F)CC1,-3.02
16,O=C(NCc1nc[nH]n1)c1cc(COc2cccc(C(F)(F)F)c2)[nH]n1,-6.06
17,Cc1nc2c(c(=O)[nH]1)CN(C(=O)CC[C@@H]1CCCN3CCCC[C@H]13)C2,16.1
18,CC1(c2ncc(CN3CCOCC3)cn2)CCCCO1 (stereo not given),9.84
19,COC(=O)c1ccc(C(=O)NCc2ccco2)nc1,-1.39
20,Cc1[nH]c2c(C)ccc(C)c2c1CC(=O)NC1CCCNC1=O (stereo not given),6.1
